Consider seven molecules from PubChem BioAssay (EPA / NIEHS).

Records with an inconclusive call do not appear. Active and inactive are the calls of the source. Rule for the calls, unless noted: active = hit-call score of the fitted dose curve at least 0.9, where 1 is the maximum; inactive = score below 0.9.

In general, AC50 refers to the midpoint of the concentration-response curve, whichever way the signal moves.

Test [1] can be described thus: ATG_NRF2_ARE_CIS: Attagene CIS-FACTORIAL HepG2 Assay for human Nuclear Factor Erythroid 2 Related Factor 2 (NFR2) response to Antioxidant Response Elements (ARE) (AID 2282992).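 For AC50: reporter mRNA level measured by RT-PCR and capillary electrophoresis fluorescence.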 The following applies: HepG2 Attagene ARE/NRF2 reporter, transcription factor activity; actives raise or lower the signal. In short, it runs like this: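 Fluorescence intensity of reporter-specific cDNA fragments, separated by capillary electrophoresis, reflects mRNA induction in transfected HepG2 cells at 24 h. Activity is fitted bidirectionally, DMSO serving as baseline.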

Test [2] is described as follows: ATG_Oct_MLP_CIS: Attagene CIS-FACTORIAL HepG2 Assay for human Octamer-Binding Transcription Factor (Oct) (AID 2282993). The following applies: HepG2 Attagene cis-factorial Oct reporter, mRNA; actives raise or lower the signal. The essentials: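 Transient MRTU transfection of HepG2 → 24 h compound treatment → RNA isolation, reverse transcription, PCR → 6-FAM primer extension, HpaI digest → capillary electrophoresis. Activity fitted both directions against DMSO.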

For test [3], the target named is Cellular tumor antigen p53 (Homo sapiens) (UniProt P04637). As to the kind of experiment: ATG_p53_CIS: Attagene CIS-FACTORIAL HepG2 Assay for human p53 Transcription Factor (AID 2282994). The following applies: HepG2 p53 cis-element reporter, Attagene mRNA; actives raise or lower the signal. The essentials: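 Transiently transfected HepG2 (multiple cis reporter transcription units); exposure 24 h; reporter RNA via RT-PCR, 6-FAM extension, 2 h HpaI digest at 37 C, CE detection; DMSO baseline.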
Chain of Cellular tumor antigen p53 (Homo sapiens) (P04637 whole entry, looked up): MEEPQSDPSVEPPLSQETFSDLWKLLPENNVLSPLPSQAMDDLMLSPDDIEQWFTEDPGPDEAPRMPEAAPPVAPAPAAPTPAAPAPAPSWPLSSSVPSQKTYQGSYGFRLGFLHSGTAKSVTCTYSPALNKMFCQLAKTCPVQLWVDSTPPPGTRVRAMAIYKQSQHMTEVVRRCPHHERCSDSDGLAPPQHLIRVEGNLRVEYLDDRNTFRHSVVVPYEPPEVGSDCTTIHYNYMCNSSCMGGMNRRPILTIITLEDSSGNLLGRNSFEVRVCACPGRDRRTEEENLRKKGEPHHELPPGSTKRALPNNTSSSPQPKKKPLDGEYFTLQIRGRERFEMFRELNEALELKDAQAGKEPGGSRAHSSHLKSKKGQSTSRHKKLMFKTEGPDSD

Test [4] in a line: BSK_3C_TissueFactor: BioMAP Diversity Plus: 3C Assay for Tissue Factor Biomarker Activity (AID 2282997). The following applies: BioMAP 3C HUVEC, tissue factor biomarker readout; actives raise or lower the signal. In short, it runs like this: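 Cells used were primary human umbilical vein endothelial cells. They were dosed with chemical, and after 24 h Tissue Factor was quantified by ELISA. Curves were fitted bidirectionally with DMSO as baseline.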

Test [5] in a line: BSK_3C_uPAR: BioMAP Diversity Plus: 3C Assay for Urokinase-type plasminogen activator receptor (uPAR) Biomarker Activity (AID 2282998). The following applies: BioMAP 3C HUVEC, uPAR biomarker ELISA; actives raise or lower the signal. The essentials: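 ELISA readout of uPAR on human vascular endothelium (umbilical vein primary cells), taken 24 h after chemical dosing. Increases and decreases are both fitted relative to DMSO vehicle.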
A general note: ELISA stands for enzyme-linked immunosorbent assay.

The nature of test [6]: BSK_3C_VCAM1: BioMAP Diversity Plus: 3C Assay for Vascular cell adhesion molecule 1 (VCAM1) Biomarker Activity (AID 2282999). The following applies: BioMAP 3C HUVEC, VCAM1 ELISA, cytokine-stimulated; actives raise or lower the signal. In short, it runs like this: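 Activity fitted in both directions relative to DMSO, with ELISA measurement of the surface marker on primary HUVEC (3C) at 24 h post-treatment; parallel SRB staining (0.1% SRB, TCA-fixed, 560 nm) flagged overt cytotoxicity.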

Test [7] is described as follows: BSK_4H_Eotaxin3: BioMAP Diversity Plus: 4H Assay for Eotaxin 3 Biomarker Activity (AID 2283000).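 For outcome: CCL26 protein level quantified by ELISA in parallel with SRB cytotoxicity check.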 The following applies: primary human endothelial cells (HUVEC); actives raise or lower the signal. The essentials: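 Endothelial primary cells (human umbilical vein) exposed to compound for 24 h. ELISA detection of Eotaxin-3.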
Test [8] has as its target human Peroxisome Proliferator-activated Receptor alpha (PPARa), PPARA (gene 5465) (UniProt Q07869). As to the kind of experiment: ATG_PPARa_TRANS: Attagene TRANS-FACTORIAL HepG2 Assay for human Peroxisome Proliferator-activated Receptor alpha (PPARa) (AID 2283001; active = hit-call score of the fitted dose curve at least 0.9, where 1 is the maximum;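 for AC50: potency for gain of reporter signal over DMSO so agonist or activator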). The essentials: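 Transfected HepG2 cells treated with test chemical for 24 h. RNA isolated, reverse-transcribed with oligo(dT), PCR-amplified, FAM-labelled and HpaI-digested. Fragments sized by capillary electrophoresis; gain-of-signal fit relative to DMSO.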

Read-out in test [9]: Intercellular Adhesion Molecule 1 (ICAM1), ICAM1 (gene 3383)
In words: BSK_3C_ICAM1: BioMAP Diversity Plus: 3C Assay for Intercellular Adhesion Molecule 1 (ICAM1) Biomarker Activity (AID 2283003). The following applies: primary human endothelial cells (HUVEC); actives raise or lower the signal. In short, it runs like this:
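Using DMSO as baseline, bidirectional curve fitting was applied to ICAM-1 ELISA signals from HUVEC in the 3C system, measured 24 h after compound addition.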

The target of test [10] is human Retinoic Acid Receptor beta (RARb), RARB (gene 5915) (UniProt P10826). In words: ATG_RARb_TRANS: Attagene TRANS-FACTORIAL HepG2 Assay for human Retinoic Acid Receptor beta (AID 2283004; active = hit-call score of the fitted dose curve at least 0.9, where 1 is the maximum). In short, it runs like this:
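HepG2, transient MRTU transfection, NR–Gal4 chimera, 24 h treatment; RT-PCR plus CE fluorescence detection of reporter mRNA; gain of signal vs DMSO.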

Test [11] concerns the target Retinoic acid receptor alpha (Homo sapiens) (UniProt P10276). As to the kind of experiment: ATG_RARa_TRANS: Attagene TRANS-FACTORIAL HepG2 Assay for human Retinoic Acid Receptor alpha (RARa) (AID 2283005; active = hit-call score of the fitted dose curve at least 0.9, where 1 is the maximum). In short, it runs like this: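 Reporter transcripts, measured by RT-PCR with fluorescent labeling and capillary electrophoresis after 24 h dosing, reflect activity of an exogenous human RARa–GAL4 fusion in transiently transfected HepG2. Fitted for increase relative to DMSO.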

Test [12] deals with Peroxisome proliferator-activated receptor gamma (Homo sapiens) (UniProt P37231). In words: ATG_PPARg_TRANS: Attagene TRANS-FACTORIAL HepG2 Assay for human Peroxisome Proliferator-activated Receptor-gamma (PPARg) (AID 2283007; active = hit-call score of the fitted dose curve at least 0.9, where 1 is the maximum). In short, it runs like this: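 A TRANS-format multiplexed reporter assay measures activity of an exogenous chimeric NR-Gal4 protein in HepG2 cells. After 24 h of chemical exposure, reporter transcripts are amplified, fluorescently labelled and sized by capillary electrophoresis, with gain of signal scored against DMSO.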
Chain of Peroxisome proliferator-activated receptor gamma (Homo sapiens) (P37231 whole entry, looked up, the tested form may be a part): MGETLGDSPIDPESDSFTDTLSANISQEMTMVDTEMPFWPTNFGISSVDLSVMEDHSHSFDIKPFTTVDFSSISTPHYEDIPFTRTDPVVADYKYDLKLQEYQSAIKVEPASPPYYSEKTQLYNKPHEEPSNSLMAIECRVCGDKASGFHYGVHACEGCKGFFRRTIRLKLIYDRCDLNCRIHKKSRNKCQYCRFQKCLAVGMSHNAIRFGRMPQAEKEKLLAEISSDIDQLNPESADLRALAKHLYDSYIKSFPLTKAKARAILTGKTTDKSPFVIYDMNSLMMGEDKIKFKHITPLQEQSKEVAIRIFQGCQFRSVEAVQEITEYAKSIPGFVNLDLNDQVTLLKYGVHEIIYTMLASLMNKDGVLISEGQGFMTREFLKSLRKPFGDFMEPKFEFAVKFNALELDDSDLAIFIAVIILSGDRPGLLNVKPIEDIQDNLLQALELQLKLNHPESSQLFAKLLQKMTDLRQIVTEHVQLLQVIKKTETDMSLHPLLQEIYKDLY

Test [13] deals with Nuclear receptor subfamily 1 group I member 2 (Homo sapiens) (UniProt O75469). As to the kind of experiment: ATG_PXR_TRANS: Attagene TRANS-FACTORIAL HepG2 Assay for human Pregnane X Receptor (PXR) (AID 2283008; active = hit-call score of the fitted dose curve at least 0.9, where 1 is the maximum). In short, it runs like this:
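Transient HepG2 transfectants carrying multiplexed reporter transcription units; PXR activity read through a Gal4 chimera. 24 h exposure. RT-PCR/CE fluorescence; upward curve fit referenced to DMSO.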

Test [14] addresses human Retinoic Acid Receptor gamma (RARg), RARG (gene 5916) (UniProt P13631). In words: ATG_RARg_TRANS: Attagene TRANS-FACTORIAL HepG2 Assay for human Retinoic Acid Receptor gamma (RARg) (AID 2283009; active = hit-call score of the fitted dose curve at least 0.9, where 1 is the maximum). In short, it runs like this: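 Gain-of-signal relative to DMSO is reported from fluorescent capillary electrophoresis of RT-PCR reporter products. These came from HepG2 cells expressing transfected RARg-GAL4 chimeras with UAS reporters, harvested 24 h after dosing.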

For test [15], the target named is Retinoic acid receptor RXR-alpha (Homo sapiens) (UniProt P19793). As to the kind of experiment: ATG_RXRa_TRANS: Attagene TRANS-FACTORIAL HepG2 Assay for human Retinoid X Receptor alpha (RXRa) (AID 2283012; active = hit-call score of the fitted dose curve at least 0.9, where 1 is the maximum). The essentials:
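Chimeric NR-GAL4 trans-activation in HepG2, 24 h treatment; reporter transcripts quantified by fluorescence on capillary electrophoresis, analysed for upward change from DMSO.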

A short description of test [16]: ATG_NF_kB_CIS: Attagene CIS-FACTORIAL HepG2 Assay for human Nuclear Factor Kappa B (NF-kB) (AID 2282991). The following applies: HepG2 Attagene cis-factorial NF-kB reporter mRNA; actives raise or lower the signal. In short, it runs like this:
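Endogenous transcription factor activity in HepG2 was captured via cis-regulated reporter constructs; after 24 h dosing, reporter mRNA was reverse-transcribed, amplified, fluorescently labelled and sized by capillary electrophoresis, with activity fitted bidirectionally relative to DMSO.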

The nature of test [17]: BSK_3C_Proliferation: Cell Proliferation Assessment in the BioMAP Diversity Plus: 3C Assay (AID 2283006).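 For AC50: potency may reflect either rise or fall in cell number versus DMSO.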 The following applies: primary human endothelial cells (HUVEC). In short, it runs like this: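 Measured here: sulforhodamine B (0.1%) staining of TCA-fixed sub-confluent umbilical vein endothelial cultures 48 h post-dosing, absorbance 560 nm. DMSO served as negative control and baseline; both signal gain and loss were modelled.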

In test [18] the target is human RAR-related Orphan Receptor gamma (RORg), RORC (gene 6097) (UniProt P51449). In words: ATG_RORg_TRANS: Attagene TRANS-FACTORIAL HepG2 Assay for human RAR-related Orphan Receptor gamma (RORg) (AID 2283011; active = hit-call score of the fitted dose curve at least 0.9, where 1 is the maximum). The essentials: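 Activity is scored as increase in GAL4-UAS reporter mRNA over DMSO, detected by fluorescent RT-PCR and capillary electrophoresis in HepG2 cells transiently expressing a RORg-Gal4 chimera, 24 h after dosing.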
Chain of human RAR-related Orphan Receptor gamma (RORg), RORC (gene 6097) (P51449 whole entry, looked up, the tested form may be a part): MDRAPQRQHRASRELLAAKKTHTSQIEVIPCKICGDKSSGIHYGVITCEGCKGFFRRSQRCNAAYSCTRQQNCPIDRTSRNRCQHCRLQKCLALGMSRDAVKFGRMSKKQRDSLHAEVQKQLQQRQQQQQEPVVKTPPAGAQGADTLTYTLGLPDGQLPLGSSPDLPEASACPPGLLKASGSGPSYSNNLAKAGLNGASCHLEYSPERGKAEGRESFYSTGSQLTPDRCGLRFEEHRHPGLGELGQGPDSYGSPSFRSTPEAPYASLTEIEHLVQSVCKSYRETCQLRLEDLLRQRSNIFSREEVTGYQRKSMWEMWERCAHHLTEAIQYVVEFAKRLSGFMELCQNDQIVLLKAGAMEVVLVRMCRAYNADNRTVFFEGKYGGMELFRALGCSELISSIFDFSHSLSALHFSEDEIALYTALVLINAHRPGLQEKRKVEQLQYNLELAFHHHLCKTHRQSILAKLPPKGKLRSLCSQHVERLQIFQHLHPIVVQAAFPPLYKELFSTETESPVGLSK

The target in test [19] is human Peroxisome Proliferator-activated Receptor delta (PPARd), PPARD (gene 5467) (UniProt Q03181). In words: ATG_PPARd_TRANS: Attagene TRANS-FACTORIAL HepG2 Assay for human Peroxisome Proliferator-activated Receptor delta (PPARd) (AID 2283002; active = hit-call score of the fitted dose curve at least 0.9, where 1 is the maximum). In short, it runs like this: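 Transient HepG2 transfection (multiple GAL4-UAS RTUs, chimeric receptor-Gal4); 24 h dosing; total RNA → oligo(dT) RT → PCR → 6-FAM primer extension → HpaI cut → CE. Positive direction vs DMSO.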

For test [20], the target named is human RAR-related Orphan Receptor beta (RORb), RORB (gene 6096) (UniProt Q92753). In words: ATG_RORb_TRANS: Attagene TRANS-FACTORIAL HepG2 Assay for human RAR-related Orphan Receptor beta (RORb) (AID 2283010; active = hit-call score of the fitted dose curve at least 0.9, where 1 is the maximum). The essentials: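 Multiplexed transcription-factor reporter assay: HepG2 cells transiently carrying NR-Gal4/GAL4-UAS constructs, 24 h treatment, mRNA quantified by RT-PCR plus capillary electrophoresis fluorescence; activity scored as induction over DMSO.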
Chain of human RAR-related Orphan Receptor beta (RORb), RORB (gene 6096) (Q92753 whole entry, looked up, the tested form may be a part): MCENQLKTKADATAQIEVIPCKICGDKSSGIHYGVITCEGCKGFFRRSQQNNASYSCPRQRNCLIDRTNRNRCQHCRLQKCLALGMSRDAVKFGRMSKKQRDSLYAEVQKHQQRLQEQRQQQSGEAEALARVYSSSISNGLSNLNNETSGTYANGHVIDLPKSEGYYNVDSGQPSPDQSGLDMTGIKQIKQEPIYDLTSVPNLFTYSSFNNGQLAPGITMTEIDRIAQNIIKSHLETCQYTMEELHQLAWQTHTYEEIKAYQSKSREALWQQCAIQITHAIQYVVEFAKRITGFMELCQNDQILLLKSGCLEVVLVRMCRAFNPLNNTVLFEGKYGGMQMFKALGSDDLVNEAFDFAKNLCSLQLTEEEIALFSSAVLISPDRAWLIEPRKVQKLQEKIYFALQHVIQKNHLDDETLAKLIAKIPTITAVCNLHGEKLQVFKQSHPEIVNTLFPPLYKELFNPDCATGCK

Chain of human Retinoic Acid Receptor beta (RARb), RARB (gene 5915) (P10826 whole entry, looked up, the tested form may be a part): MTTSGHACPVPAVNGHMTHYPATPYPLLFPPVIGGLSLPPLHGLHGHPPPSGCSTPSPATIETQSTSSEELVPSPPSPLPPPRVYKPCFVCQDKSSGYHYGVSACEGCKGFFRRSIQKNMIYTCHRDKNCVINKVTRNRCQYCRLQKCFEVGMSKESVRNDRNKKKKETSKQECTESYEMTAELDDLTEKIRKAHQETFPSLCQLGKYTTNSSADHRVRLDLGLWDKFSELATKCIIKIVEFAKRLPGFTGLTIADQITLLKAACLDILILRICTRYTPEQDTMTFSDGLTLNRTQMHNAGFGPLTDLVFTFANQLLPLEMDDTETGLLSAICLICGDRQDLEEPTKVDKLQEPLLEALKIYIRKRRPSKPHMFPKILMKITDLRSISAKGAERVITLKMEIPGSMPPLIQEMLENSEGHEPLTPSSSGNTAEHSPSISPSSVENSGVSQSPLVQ
Chain of Retinoic acid receptor RXR-alpha (Homo sapiens) (P19793 whole entry, looked up, the tested form may be a part): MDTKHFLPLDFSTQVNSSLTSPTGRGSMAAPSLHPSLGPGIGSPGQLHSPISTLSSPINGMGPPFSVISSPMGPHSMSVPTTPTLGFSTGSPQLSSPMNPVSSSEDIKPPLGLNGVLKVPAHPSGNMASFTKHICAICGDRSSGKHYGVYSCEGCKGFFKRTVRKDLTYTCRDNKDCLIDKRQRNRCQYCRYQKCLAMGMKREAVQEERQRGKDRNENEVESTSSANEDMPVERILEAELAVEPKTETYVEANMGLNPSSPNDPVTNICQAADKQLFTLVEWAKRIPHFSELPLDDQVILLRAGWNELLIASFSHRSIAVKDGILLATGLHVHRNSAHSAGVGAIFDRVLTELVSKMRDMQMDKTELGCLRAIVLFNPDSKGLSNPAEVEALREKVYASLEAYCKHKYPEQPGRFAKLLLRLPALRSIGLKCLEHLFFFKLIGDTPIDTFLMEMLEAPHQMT
Chain of Retinoic acid receptor alpha (Homo sapiens) (P10276 whole entry, looked up, the tested form may be a part): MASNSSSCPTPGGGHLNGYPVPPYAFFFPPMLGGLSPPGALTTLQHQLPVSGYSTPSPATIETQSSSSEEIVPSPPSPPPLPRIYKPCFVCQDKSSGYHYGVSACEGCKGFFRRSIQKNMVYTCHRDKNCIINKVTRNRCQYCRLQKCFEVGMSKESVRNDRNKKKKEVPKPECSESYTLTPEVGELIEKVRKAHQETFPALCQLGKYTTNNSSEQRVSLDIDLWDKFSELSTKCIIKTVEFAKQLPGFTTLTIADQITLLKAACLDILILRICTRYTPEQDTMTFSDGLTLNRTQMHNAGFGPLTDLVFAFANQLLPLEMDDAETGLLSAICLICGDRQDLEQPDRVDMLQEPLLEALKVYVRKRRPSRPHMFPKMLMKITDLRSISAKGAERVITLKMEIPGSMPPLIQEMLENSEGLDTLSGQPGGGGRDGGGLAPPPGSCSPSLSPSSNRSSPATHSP
Chain of Nuclear receptor subfamily 1 group I member 2 (Homo sapiens) (O75469 whole entry, looked up, the tested form may be a part): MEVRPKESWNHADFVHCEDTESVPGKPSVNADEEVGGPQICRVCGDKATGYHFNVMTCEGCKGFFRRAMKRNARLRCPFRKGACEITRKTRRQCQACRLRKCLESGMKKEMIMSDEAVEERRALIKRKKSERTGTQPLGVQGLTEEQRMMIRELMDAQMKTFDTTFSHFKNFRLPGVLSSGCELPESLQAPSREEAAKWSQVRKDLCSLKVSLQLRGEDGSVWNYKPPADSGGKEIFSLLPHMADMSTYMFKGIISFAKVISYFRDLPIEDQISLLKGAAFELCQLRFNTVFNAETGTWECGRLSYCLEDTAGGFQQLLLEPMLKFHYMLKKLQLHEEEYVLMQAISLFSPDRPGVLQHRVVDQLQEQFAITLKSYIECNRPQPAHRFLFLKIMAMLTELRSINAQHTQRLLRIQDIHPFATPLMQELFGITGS
Chain of human Retinoic Acid Receptor gamma (RARg), RARG (gene 5916) (P13631 whole entry, looked up, the tested form may be a part): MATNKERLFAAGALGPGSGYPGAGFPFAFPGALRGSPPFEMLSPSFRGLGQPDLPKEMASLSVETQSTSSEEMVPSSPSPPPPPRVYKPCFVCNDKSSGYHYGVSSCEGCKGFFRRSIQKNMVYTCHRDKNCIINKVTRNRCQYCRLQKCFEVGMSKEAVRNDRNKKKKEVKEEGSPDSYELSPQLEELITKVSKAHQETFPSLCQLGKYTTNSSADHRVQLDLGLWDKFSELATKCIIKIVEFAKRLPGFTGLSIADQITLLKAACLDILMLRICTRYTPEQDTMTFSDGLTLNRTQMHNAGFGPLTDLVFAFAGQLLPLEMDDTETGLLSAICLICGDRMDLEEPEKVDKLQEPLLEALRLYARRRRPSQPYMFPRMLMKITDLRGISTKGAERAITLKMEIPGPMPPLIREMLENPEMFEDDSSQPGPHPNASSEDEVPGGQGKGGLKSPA
Chain of human Peroxisome Proliferator-activated Receptor alpha (PPARa), PPARA (gene 5465) (Q07869 whole entry, looked up, the tested form may be a part): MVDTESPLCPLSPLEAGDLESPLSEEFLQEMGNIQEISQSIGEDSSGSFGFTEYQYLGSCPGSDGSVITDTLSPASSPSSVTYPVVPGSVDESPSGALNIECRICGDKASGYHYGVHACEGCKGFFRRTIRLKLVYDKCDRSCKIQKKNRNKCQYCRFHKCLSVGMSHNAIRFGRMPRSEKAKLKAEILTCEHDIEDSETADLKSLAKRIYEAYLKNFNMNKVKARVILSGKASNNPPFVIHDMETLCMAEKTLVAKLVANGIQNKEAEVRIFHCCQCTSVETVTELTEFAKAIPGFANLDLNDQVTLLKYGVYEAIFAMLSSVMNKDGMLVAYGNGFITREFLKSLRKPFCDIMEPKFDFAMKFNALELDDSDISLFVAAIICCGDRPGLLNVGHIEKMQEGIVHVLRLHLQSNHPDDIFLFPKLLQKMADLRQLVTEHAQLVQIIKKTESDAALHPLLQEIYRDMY

For `COCCOCCOCCOC`, the outcome in test [1], in test [2], in test [3], in [4], in test [5] and in test [6] was inactive. Further, the outcome in test [7], in [8], in test [9], in [10], in test [11] and in test [12] was inactive. Besides, the call in test [13], in test [14] and in [15] was inactive.
`CCCCCCCCCCCCCCCO`: the molecule was classed as inactive in test [16], in test [1], in test [2], in test [3], in test [4] and in test [8]. For the same molecule, the outcome in [9], in test [12], in test [18] and in [15] was inactive. Also, the AC50 in test [5] is 35.6 µM (active); in test [6], 15.4 µM (active); in test [7] it was 36.5 µM (active); in test [17], 14.7 µM (active).
For the molecule `CC(C)=CCCC(C)=CC=O`, the AC50 in test [1] was 62.4 µM (active); in test [8], 58.6 µM (active); in [12], 21 µM (active); in [13] it was 4.42 µM (active). In addition, the molecule was classed as inactive in test [2], in test [3], in [4], in test [5], in test [6] and in test [7]. The molecule was classed as inactive in [19], in test [9], in test [18] and in [15].
On to `Fc1ccccc1[C@@H](F)COC1CCC(Nc2ncnc3[nH]ncc23)CC1` (stereo not given in full), for which the molecule was classed as inactive in test [16], in test [2], in [3], in [6], in test [9] and in test [12]. Further, the AC50 is 6.77 µM (active) in test [1]; 35.2 µM (active) in test [4]; 15.2 µM (active) in test [5]; 23.6 µM (active) in [7]; 29.3 µM (active) in [17].
As for `O=C(O)CCN(C1(C(=O)NO)CCCC1)S(=O)(=O)c1ccc(Oc2ccc(F)cc2)cc1`, the call in [16], in [1], in test [2], in test [3], in [4] and in test [5] was inactive. Further, the result in test [6], in test [7], in test [8], in test [9], in test [10] and in [17] was inactive. Besides, the molecule was classed as inactive in test [12], in test [14], in test [20] and in test [15].
As to `CCNc1ccccc1`, the molecule was called inactive in test [16], in test [1], in test [2], in [3], in test [4] and in test [5]. Moreover, the outcome in test [6], in test [7], in test [8], in test [9], in test [10] and in test [11] was inactive. The call in test [12], in test [13], in test [14] and in [18] was inactive.
As to `Cc1ccc(S(=O)(=O)O)cc1C`, the molecule was classed as inactive in test [1], in test [2], in [3], in [4], in test [5] and in test [6]. Besides, the result in [7], in test [8], in [9], in test [10], in test [11] and in test [17] was inactive. Further, the result in test [12] and in test [15] was inactive.
